# Data reported in the supplement of paper PMC8728848.
# The full list was thinned out, with the strongest signals kept by preference.
# B1: LSECtin (Homo sapiens), Q6UXB4 (protein)
# chain: MDTTRYSKWGGSSEEVPGGPWGRWVHWSRRPLFLALAVLVTTVLWAVILSILLSKASTERAALLDGHDLLRTNASKQTAALGALKEEVGDCHSCCSGTQAQLQTTRAELGEAQAKLMEQESALRELRERVTQGLAEAGRGREDVRTELFRALEAVRLQNNSCEPCPTSWLSFEGSCYFFSVPKTTWAAAQDHCADASAHLVIVGGLDEQGFLTRNTRGRGYWLGLRAVRHLGKVQGYQWVDGVSLSFSHWNQGEPNDAWGRENCVMMLHTGLWNDAPCDSEKDGWICEKRHNC
# Key:
# Experiment in all cases: glycan array binding signal (z-score within array); higher = stronger binding
# Conditions in all cases: glycan notation: IUPAC condensed, linker removed
# Fuc(a1-2)Gal = target: Fuc(a1-2)Gal
# Method in brief: (§1)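 Glycan array binding is given as a within-array Z-score, which can be read as non-binding when negative. The arrays, 3228 of them, came from the Consortium for Functional Glycomics database and were retained only where the protein sequence was available. Z-scores were averaged across arrays of the same protein sequence at different concentrations or buffers and across linkers.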
# [1] = target: Fuc(a1-2)Gal(b1-3)GlcNAc6S
# Method in brief: as §1
# [2] = target: Fuc(a1-2)Gal6S(b1-3)GlcNAc
# Method in brief: as §1
# [3] = target: Fuc(a1-2)[Gal(a1-3)]Gal(b1-3)GlcNAc
# Method in brief: as §1
# [4] = target: Fuc(a1-2)[Gal(a1-3)]Gal(b1-3)GlcNAc(b1-3)GalNAc
# Method in brief: as §1
# [5] = target: Fuc(a1-2)[Gal(a1-3)]Gal(b1-4)[Fuc(a1-3)]Glc
# Method in brief: as §1
# [6] = target: Fuc(a1-2)[GalNAc(a1-3)]Gal(b1-4)GlcNAc(b1-2)Man(a1-3)[GalNAc(a1-3)[Fuc(a1-2)]Gal(b1-4)GlcNAc(b1-2)Man(a1-6)]Man(b1-4)GlcNAc(b1-4)GlcNAc
# Method in brief: as §1
# [7] = target: Fuc(a1-3)[Gal(b1-4)]GlcNAc(b1-2)Man(a1-3)[Fuc(a1-3)[Gal(b1-4)]GlcNAc(b1-2)Man(a1-6)]Man(b1-4)GlcNAc(b1-4)[Fuc(a1-6)]GlcNAc
# Method in brief: as §1
# [8] = target: Fuc(a1-3)[Gal3S(b1-4)]Glc6S
# Method in brief: as §1
# Fuc(a1-4)GlcNAc = target: Fuc(a1-4)GlcNAc
# Method in brief: as §1
# Gal(a1-4)Gal(b1-4)GlcNAc = target: Gal(a1-4)Gal(b1-4)GlcNAc
# Method in brief: as §1
# [9] = target: Gal(a1-4)Gal(b1-4)GlcNAc(b1-3)Gal(b1-4)Glc
# Method in brief: as §1
# [10] = target: Gal(b1-3)GlcNAc(b1-3)Gal(b1-4)GlcNAc(b1-3)Gal(b1-4)GlcNAc(b1-2)[Gal(b1-3)GlcNAc(b1-3)Gal(b1-4)GlcNAc(b1-3)Gal(b1-4)GlcNAc(b1-6)]Man(a1-6)[Gal(b1-3)GlcNAc(b1-3)Gal(b1-4)GlcNAc(b1-3)Gal(b1-4)GlcNAc(b1-2)Man(a1-3)]Man(b1-4)GlcNAc(b1-4)[Fuc(a1-6)]GlcNAc
# Method in brief: as §1
# [11] = target: Gal(b1-3)GlcNAc(b1-3)Gal(b1-4)[Fuc(a1-3)]GlcNAc(b1-6)[Gal(b1-3)GlcNAc(b1-3)]Gal(b1-4)Glc
# Method in brief: as §1
# [12] = target: Gal(b1-3)GlcNAc(b1-6)Gal(b1-4)GlcNAc
# Method in brief: as §1
# [13] = target: Gal(b1-3)[GlcNAc(b1-6)]GalNAc
# Method in brief: as §1
# [14] = target: Gal(b1-3)[Neu5Ac(a2-6)]GlcNAc(b1-6)Gal(b1-4)Glc
# Method in brief: as §1
# [15] = target: Gal(b1-4)GlcNAc(b1-2)Man(a1-3)[Gal(b1-4)GlcNAc(b1-2)Man(a1-6)]Man(b1-4)GlcNAc(b1-4)GlcNAc
# Method in brief: as §1
# [16] = target: Gal(b1-4)GlcNAc(b1-2)Man(a1-6)[GlcNAc(b1-2)Man(a1-3)]Man(b1-4)GlcNAc(b1-4)GlcNAc
# Method in brief: as §1
# [17] = target: Gal(b1-4)GlcNAc(b1-3)Gal(b1-4)GlcNAc(b1-2)[Gal(b1-4)GlcNAc(b1-3)Gal(b1-4)GlcNAc(b1-6)]Man(a1-6)[Gal(b1-4)GlcNAc(b1-3)Gal(b1-4)GlcNAc(b1-2)Man(a1-3)]Man(b1-4)GlcNAc(b1-4)GlcNAc
# Method in brief: as §1
# [18] = target: Gal(b1-4)GlcNAc(b1-3)Gal(b1-4)GlcNAc(b1-3)Gal(b1-4)GlcNAc(b1-3)Gal(b1-4)GlcNAc(b1-2)Man(a1-3)[Gal(b1-4)GlcNAc(b1-3)Gal(b1-4)GlcNAc(b1-3)Gal(b1-4)GlcNAc(b1-3)Gal(b1-4)GlcNAc(b1-2)Man(a1-6)]Man(b1-4)GlcNAc(b1-4)GlcNAc
# Method in brief: as §1
# [19] = target: Gal(b1-4)GlcNAc(b1-3)Gal(b1-4)GlcNAc(b1-3)Gal(b1-4)GlcNAc(b1-3)Gal(b1-4)GlcNAc(b1-2)Man(a1-3)[Gal(b1-4)GlcNAc(b1-3)Gal(b1-4)GlcNAc(b1-3)Gal(b1-4)GlcNAc(b1-3)Gal(b1-4)GlcNAc(b1-2)Man(a1-6)]Man(b1-4)GlcNAc(b1-4)[Fuc(a1-6)]GlcNAc
# Method in brief: as §1
# [20] = target: Gal3S(b1-3)[Fuc(a1-4)]GlcNAc
# Method in brief: as §1
# [21] = target: Gal3S(b1-4)[Fuc(a1-3)]GlcNAc6S
# Method in brief: as §1
# Gal4S(b1-4)GlcNAc = target: Gal4S(b1-4)GlcNAc
# Method in brief: as §1
# Gal6S(b1-3)GlcNAc6S = target: Gal6S(b1-3)GlcNAc6S
# Method in brief: as §1
# Gal6S(b1-4)Glc = target: Gal6S(b1-4)Glc
# Method in brief: as §1
# Gal6S(b1-4)GlcNAc6S = target: Gal6S(b1-4)GlcNAc6S
# Method in brief: as §1
# GalNAc(b1-3)Gal = target: GalNAc(b1-3)Gal
# Method in brief: as §1
# [22] = target: GalNAc(b1-3)Gal(a1-6)Gal(b1-4)Glc
# Method in brief: as §1
# Glc(a1-6)Glc(a1-6)Glc = target: Glc(a1-6)Glc(a1-6)Glc
# Method in brief: as §1
# [23] = target: GlcNAc(a1-4)Gal(b1-4)GalNAc
# Method in brief: as §1
# [24] = target: GlcNAc(b1-2)Man(a1-3)[GlcNAc(b1-2)Man(a1-6)]Man(b1-4)GlcNAc(b1-4)GlcNAc
# Method in brief: as §1
# [25] = target: GlcNAc(b1-2)Man(a1-3)[GlcNAc(b1-4)][GlcNAc(b1-2)Man(a1-6)]Man(b1-4)GlcNAc(b1-4)GlcNAc
# Method in brief: as §1
# [26] = target: GlcNAc(b1-2)Man(a1-3)[GlcNAc(b1-4)][GlcNAc(b1-2)Man(a1-6)]Man(b1-4)GlcNAc(b1-4)[Fuc(a1-6)]GlcNAc
# Method in brief: as §1
# [27] = target: GlcNAc(b1-2)[GlcNAc(b1-4)]Man(a1-3)[GlcNAc(b1-2)Man(a1-6)]Man(b1-4)GlcNAc(b1-4)GlcNAc
# Method in brief: as §1
# [28] = target: GlcNAc(b1-2)[GlcNAc(b1-6)]Man(a1-6)[GlcNAc(b1-2)Man(a1-3)]Man(b1-4)GlcNAc(b1-4)GlcNAc
# Method in brief: as §1
# [29] = target: GlcNAc(b1-2)[GlcNAc(b1-6)]Man(a1-6)[GlcNAc(b1-2)Man(a1-3)]Man(b1-4)GlcNAc(b1-4)[Fuc(a1-6)]GlcNAc
# Method in brief: as §1
# GlcNAc(b1-3)Gal(b1-4)Glc = target: GlcNAc(b1-3)Gal(b1-4)Glc
# Method in brief: as §1
# [30] = target: GlcNAc(b1-3)Gal(b1-4)GlcNAc(b1-3)[GlcNAc(b1-3)Gal(b1-4)GlcNAc(b1-3)]GalNAc
# Method in brief: as §1
# Kdn(a2-6)Gal(b1-4)GlcNAc = target: Kdn(a2-6)Gal(b1-4)GlcNAc
# Method in brief: as §1
# [31] = target: Neu5Ac(a2-3)Gal(b1-3)GalNAc(b1-4)[Neu5Ac(a2-3)]Gal(b1-4)Glc
# Method in brief: as §1
# [32] = target: Neu5Ac(a2-3)Gal(b1-3)[Fuc(a1-4)]GlcNAc
# Method in brief: as §1
# [33] = target: Neu5Ac(a2-3)Gal(b1-4)GlcNAc(b1-2)Man(a1-3)[GlcNAc(b1-4)][Neu5Ac(a2-3)Gal(b1-4)GlcNAc(b1-2)Man(a1-6)]Man(b1-4)GlcNAc(b1-4)GlcNAc
# Method in brief: as §1
# [34] = target: Neu5Ac(a2-3)Gal(b1-4)[Fuc(a1-3)]GlcNAc(b1-3)GalNAc
# Method in brief: as §1
# [35] = target: Neu5Ac(a2-3)GalNAc(b1-4)GlcNAc
# Method in brief: as §1
# [36] = target: Neu5Ac(a2-6)Gal(b1-4)GlcNAc(b1-2)Man(a1-3)[GlcNAc(b1-2)Man(a1-6)]Man(b1-4)GlcNAc(b1-4)GlcNAc
# Method in brief: as §1
# [37] = target: Neu5Ac(a2-6)Gal(b1-4)GlcNAc(b1-2)Man(a1-6)[GlcNAc(b1-2)Man(a1-3)]Man(b1-4)GlcNAc(b1-4)GlcNAc
# Method in brief: as §1
# [38] = target: Neu5Ac(a2-6)Gal(b1-4)GlcNAc(b1-2)[Neu5Ac(a2-6)Gal(b1-4)GlcNAc(b1-4)]Man(a1-3)[GlcNAc(b1-4)][Neu5Ac(a2-6)Gal(b1-4)GlcNAc(b1-2)[Neu5Ac(a2-6)Gal(b1-4)GlcNAc(b1-6)]Man(a1-6)]Man(b1-4)GlcNAc(b1-4)GlcNAc
# Method in brief: as §1
# [39] = target: Neu5Ac(a2-6)Gal(b1-4)GlcNAc(b1-6)[Gal(b1-3)]GalNAc
# Method in brief: as §1
# [40] = target: Neu5Ac(a2-8)Neu5Ac(a2-8)Neu5Ac(a2-3)Gal(b1-4)Glc
# Method in brief: as §1
# Neu5Ac(b2-6)GalNAc = target: Neu5Ac(b2-6)GalNAc
# Method in brief: as §1
binder,measurement,setting,value
B1,glycan array binding signal (z-score),Fuc(a1-2)Gal,-0.224
same,glycan array binding signal (z-score),[1],-0.125
same,glycan array binding signal (z-score),[2],-0.129
same,glycan array binding signal (z-score),[3],-0.157
same,glycan array binding signal (z-score),[4],-0.129
same,glycan array binding signal (z-score),[5],-0.135
same,glycan array binding signal (z-score),[6],2.77
same,glycan array binding signal (z-score),[7],-0.124
same,glycan array binding signal (z-score),[8],4.05
same,glycan array binding signal (z-score),Fuc(a1-4)GlcNAc,-0.206
same,glycan array binding signal (z-score),Gal(a1-4)Gal(b1-4)GlcNAc,0.114
same,glycan array binding signal (z-score),[9],-0.084
same,glycan array binding signal (z-score),[10],-0.127
same,glycan array binding signal (z-score),[11],-0.13
same,glycan array binding signal (z-score),[12],-0.137
same,glycan array binding signal (z-score),[13],0.004
same,glycan array binding signal (z-score),[14],-0.085
same,glycan array binding signal (z-score),[15],-0.21
same,glycan array binding signal (z-score),[16],5.9
same,glycan array binding signal (z-score),[17],-0.139
same,glycan array binding signal (z-score),[18],-0.133
same,glycan array binding signal (z-score),[19],-0.123
same,glycan array binding signal (z-score),[20],-0.158
same,glycan array binding signal (z-score),[21],-0.133
same,glycan array binding signal (z-score),Gal4S(b1-4)GlcNAc,-0.143
same,glycan array binding signal (z-score),Gal6S(b1-3)GlcNAc6S,-0.136
same,glycan array binding signal (z-score),Gal6S(b1-4)Glc,-0.141
same,glycan array binding signal (z-score),Gal6S(b1-4)GlcNAc6S,-0.109
same,glycan array binding signal (z-score),GalNAc(b1-3)Gal,-0.182
same,glycan array binding signal (z-score),[22],-0.134
same,glycan array binding signal (z-score),Glc(a1-6)Glc(a1-6)Glc,-0.232
same,glycan array binding signal (z-score),[23],3.23
same,glycan array binding signal (z-score),[24],6.75
same,glycan array binding signal (z-score),[25],6.57
same,glycan array binding signal (z-score),[26],6.3
same,glycan array binding signal (z-score),[27],3.06
same,glycan array binding signal (z-score),[28],7.17
same,glycan array binding signal (z-score),[29],9.94
same,glycan array binding signal (z-score),GlcNAc(b1-3)Gal(b1-4)Glc,-0.109
same,glycan array binding signal (z-score),[30],-0.126
same,glycan array binding signal (z-score),Kdn(a2-6)Gal(b1-4)GlcNAc,-0.149
same,glycan array binding signal (z-score),[31],-0.231
same,glycan array binding signal (z-score),[32],-0.079
same,glycan array binding signal (z-score),[33],-0.14
same,glycan array binding signal (z-score),[34],4.08
same,glycan array binding signal (z-score),[35],-0.22
same,glycan array binding signal (z-score),[36],0.942
same,glycan array binding signal (z-score),[37],5.06
same,glycan array binding signal (z-score),[38],-0.133
same,glycan array binding signal (z-score),[39],-0.137
same,glycan array binding signal (z-score),[40],-0.117
same,glycan array binding signal (z-score),Neu5Ac(b2-6)GalNAc,-0.124
